Records with an inconclusive call do not appear. Activity calls are given as the source filed them.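 How the source made its calls, unless noted: active means viability loss from added drug above about 55%, and viability with drug at most 40%, in both replicates (limit read from the data, passing the limit was not always enough); inconclusive means both conditions met in only one replicate; inactive means neither replicate meets both conditions.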
How the values were obtained:
[1] = Her2 expression decrease, cell viability multiplex – SKBR3 breast tumor cells, AlphaScreen, ATP viability, primary screen (AID 461;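 active means Her2 level under about 52% in both replicate screens, with viability over 70% of control, limit read from the data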;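 on Her2 level: lower value means less Her2 protein in the cells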;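 on viability: percent of carrier control wells set as 100% viability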); conditions: SKBR3 Her2 protein level, 18-24 h, measured here: SKBR3 viability, ATP luminescence, at 10 µM
[2] = target: Receptor tyrosine-protein kinase erbB-2 (Homo sapiens) (UniProt P04626); assay: as above; conditions: 18-24 h, at 10 µM, stronger effect = lower value
[3] = reduced viability of SK-BR-3 breast cancer cells – cell-based, 24 h, human, pilot screen (AID 572;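 active means viability at or below 10% of carrier control in both of two separate runs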;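 further: compound exposure lasted between 18 and 24 h rather than exactly 24 h; 100% = carrier-treated control wells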); conditions: SK-BR-3 viability, CellTiter-Glo luminescence, at 10 µM, stronger effect = lower value
[4] = HUVEC growth inhibition – cell-based, human, primary screen (AID 575;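 active means viability at or below 30% in both replicate assays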;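 further: 100% = median of untreated cell wells with 0.1% DMSO on each plate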); conditions: HUVEC proliferation, CellTiter-Glo luminescence, 72 h; at 10 µM; stronger effect = lower value
[5] = H69AR cell proliferation blockers – human, duplicate replicates, primary screen (AID 580;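 active means viability at or under a set limit in both replicates, limit being median viability minus 3 SD, cut at about 48% in these data, passing the limit was not always enough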;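 further: 100% = mean luminescence of untreated wells and 0% = no signal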); conditions: H69AR lung tumor cells viability, ATP luminescence, 72 h; at 10 µM; stronger effect = lower value
[6] = MRP1 drug-resistance reversers in H69AR cells – cell-based, doxorubicin co-treatment, pilot screen (AID 601); conditions: CellTiter-Glo, 72 h, at 10 µM; for differential viability (reversal): stronger effect = higher value
[7] = yeast transport mutant growth inhibition pilot in 384-well plates, post-Golgi transport modulator project (AID 636; in the data active means inhibition above about 31%); conditions: absorbance 615 nm, about 18 h, stronger effect = higher value
[8] = growth suppression of yeast trafficking mutant, preliminary HTS, modulators of trafficking downstream of Golgi apparatus project, 1536-format plate, OD 615 nm (AID 637; in the data active means inhibition above about 30%); conditions: yeast transport mutant growth, absorbance 615 nm, 18 h; stronger effect = higher value
[9] = S. cerevisiae growth inhibition in permissive medium (OD615), pilot counter-assay for S. cerevisiae lifespan shortening project, permissive growth control (AID 705;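 active means growth inhibition above 25% in both replicates, a cutoff set 3 SD above the mean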); conditions: OD615, 24 h, at 10 µM, stronger effect = higher value
[10] = S. cerevisiae growth inhibition in restrictive medium, OD615, pilot screen, restrictive growth control, yeast lifespan reduction project (AID 706;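 active means growth inhibition above a set limit, 3 SD over mean compound inhibition, in both replicates, cut at about 43% in these data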;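 further: modified DeaD lifespan yeast strain shifted to restrictive glucose medium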); conditions: OD615, 48 h, at 10 µM, stronger effect = higher value
[11] = doxorubicin toxicity protection in MRP-1 cells – H69AR cells, CellTiter-Glo, duplicate, MRP-1 activator project, pilot screen (AID 807;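 active means viability increase at or above a cutoff of the median across tested compounds plus 3 SD, cut at about 8.5% in these data, passing the limit was not always enough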;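 further: compound pretreatment 18-22 h then 72 h combined with doxorubicin; 0% = doxorubicin alone and 100% = vehicle without doxorubicin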); conditions: H69AR viability with doxorubicin, CellTiter-Glo luminescence; at 10 µM; stronger effect = higher value
[12] = viability of HCT116 without oncogenic beta-catenin – human colon tumor cells, pilot screen (AID 823;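 active means cell viability at or below a set limit in both duplicate runs, the limit being the all-compound median minus 4 SD, cut at about 23% in these data, passing the limit was not always enough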;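 further: 0% = wells killed by 20 µM Hyamine and 100% = untreated DMSO cell wells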); conditions: HCT116 beta-catenin knockout viability, CellTiter-Glo, 60 h; at 10 µM; stronger effect = lower value
[13] = viability of PTEN-null HCT116 cells – cell-based, HCT116 clonal line, CellTiter-Glo, pilot screen (AID 824;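 active means viability at or below 27.92% in each of two runs, the all-compound median minus 4 SD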;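 further: 0% = 20 µM Hyamine control and 100% = vehicle cell control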); conditions: HCT116 PTEN-deleted viability, 60 h, at 10 µM, stronger effect = lower value
[14] = RAM pathway blockade in budding yeast – dse1pr::URA3 reporter, 5-FOA selection, pilot screen (AID 869;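 active means inhibition over a set limit, the all-compound mean plus 3 SD, in both replicate runs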;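 further: 0% = DMSO wells with no growth and 100% = 10 µM 1-NA-PP1 with full growth; RAM network block rescues cells from 5-FOA so hits raise OD615 growth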); conditions: S. cerevisiae dse1pr::URA3 5-FOA growth, OD615, 2 d; at 10 µM; stronger effect = higher value; strain carries analog-sensitive mutant Cbk1 kinase
[15] = RAM signaling pathway blockade in yeast – S. cerevisiae, Pdr1DBD-CYC8 efflux-inhibited sensitized strain, primary screen (AID 1298;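 active means RAM network inhibition above 8.4% in each of two replicates, 3 SD over the compound average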;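 further: 0% = DMSO untreated cells without growth and 100% = 10 µM 1-NA-PP1 full growth; higher means more yeast growth rescued from 5-FOA killing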); conditions: S. cerevisiae cbk1-as DSE1-URA3 strain, 5-FOA growth OD615, 2 d; at 50 µM; stronger effect = higher value
[16] = H69AR cells + 2 uM doxorubicin, measured here: viability with 2 uM doxorubicin, stronger effect = lower value
[17] = H69AR cells, compound alone cytotoxicity

Chain of Receptor tyrosine-protein kinase erbB-2 (Homo sapiens) (P04626 whole entry, looked up): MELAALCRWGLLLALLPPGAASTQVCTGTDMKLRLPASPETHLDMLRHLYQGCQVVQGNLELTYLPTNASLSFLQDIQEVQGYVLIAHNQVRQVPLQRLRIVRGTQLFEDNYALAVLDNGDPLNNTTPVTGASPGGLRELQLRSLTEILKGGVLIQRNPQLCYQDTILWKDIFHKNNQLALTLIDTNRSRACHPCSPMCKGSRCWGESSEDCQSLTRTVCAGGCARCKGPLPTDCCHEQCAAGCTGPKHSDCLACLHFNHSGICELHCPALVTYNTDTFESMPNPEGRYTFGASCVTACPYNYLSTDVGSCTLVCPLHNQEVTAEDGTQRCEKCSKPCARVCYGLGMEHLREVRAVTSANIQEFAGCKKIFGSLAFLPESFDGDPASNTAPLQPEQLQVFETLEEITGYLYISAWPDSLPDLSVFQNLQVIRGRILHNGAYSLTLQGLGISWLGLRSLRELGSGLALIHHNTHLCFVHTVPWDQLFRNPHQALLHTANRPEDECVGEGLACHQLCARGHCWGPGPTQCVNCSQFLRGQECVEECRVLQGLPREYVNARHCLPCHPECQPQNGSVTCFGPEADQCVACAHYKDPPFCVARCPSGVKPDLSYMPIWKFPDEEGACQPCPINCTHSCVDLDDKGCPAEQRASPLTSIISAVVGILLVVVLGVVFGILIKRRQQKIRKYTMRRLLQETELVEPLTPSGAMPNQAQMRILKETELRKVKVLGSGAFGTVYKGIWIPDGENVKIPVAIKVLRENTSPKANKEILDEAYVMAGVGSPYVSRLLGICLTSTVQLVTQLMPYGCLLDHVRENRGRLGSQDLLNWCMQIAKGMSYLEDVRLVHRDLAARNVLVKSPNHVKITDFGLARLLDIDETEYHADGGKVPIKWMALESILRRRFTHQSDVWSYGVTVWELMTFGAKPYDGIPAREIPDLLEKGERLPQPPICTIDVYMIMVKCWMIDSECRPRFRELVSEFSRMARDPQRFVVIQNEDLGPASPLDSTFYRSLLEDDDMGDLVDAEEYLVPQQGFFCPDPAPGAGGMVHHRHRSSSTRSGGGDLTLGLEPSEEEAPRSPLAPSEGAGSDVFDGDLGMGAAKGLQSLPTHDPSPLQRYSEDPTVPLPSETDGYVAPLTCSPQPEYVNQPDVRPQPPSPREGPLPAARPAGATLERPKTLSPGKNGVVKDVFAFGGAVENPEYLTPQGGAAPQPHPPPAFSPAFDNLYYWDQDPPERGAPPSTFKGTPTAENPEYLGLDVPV

Compound	viability [1] [%]	Her2 level [2]	viability [3]	viability [4]	viability [5]	differential viability (reversal) ([6]; H69AR cells + 2 uM doxorubicin)	viability [6, 16] [%]	viability [6, 17] [%]	inhibition [7]	inhibition [8]	growth inhibition [9]	growth inhibition [10]	viability increase [11]	viability [12]	viability [13]	inhibition [14]	RAM network inhibition [15]
CCn1cc(C2=NOC(C(=O)Nc3c(C)nn(Cc4ccc(F)cc4)c3C)C2)c(C)n1 (stereo not drawn)	76.5	86.5% (inactive)	76.5% (inactive)	86.2% (inactive)	88.2% (inactive)	1.12% (inactive)	87.1	88.2	-1.41% (inactive)	1.67% (inactive)	-11.1% (inactive)	2.07% (inactive)	1.43% (inactive)	95.2% (inactive)	103% (inactive)	1.9% (inactive)	1.61% (inactive)
CCC(C)NC(=O)c1cc(CC(C)C)on1 (stereo not drawn)	84	111% (inactive)	84% (inactive)	95.5% (inactive)	83.6% (inactive)	-11.1% (inactive)	94.7	83.6	-0.26% (inactive)	18.3% (inactive)	-2.93% (inactive)	-0.685% (inactive)	1.13% (inactive)	102% (inactive)	103% (inactive)	-0.07% (inactive)	2.69% (inactive)
CN1CCN(Cc2nc3c(c(=O)n(C)c(=O)n3C)n2Cc2ccccc2Cl)CC1	80.5	97.5% (inactive)	80.5% (inactive)	86.5% (inactive)	86.9% (inactive)	7.12% (inactive)	79.8	86.9	-5.07% (inactive)	-2.17% (inactive)	-5.17% (inactive)	-14.4% (inactive)	-2.56% (inactive)	91.8% (inactive)	91.3% (inactive)	1.5% (inactive)	4.45% (inactive)
Cn1nnnc1SCC(=O)Nc1ccccc1C(=O)NCc1ccccc1	99	98% (inactive)	99% (inactive)	108% (inactive)	90.2% (inactive)	-4.73% (inactive)	94.9	90.2	-6.49% (inactive)	-7.33% (inactive)	-9.6% (inactive)	4.06% (inactive)	-2.1% (inactive)	97.6% (inactive)	97.8% (inactive)	1.04% (inactive)	7.35% (inactive)
Cc1nc2ccccc2c2oc(C(=O)NCCN3CCCCC3C)cc12 (stereo not drawn)	81	94% (inactive)	81% (inactive)	99.5% (inactive)	93.1% (inactive)	-6.12% (inactive)	99.2	93.1	-3.46% (inactive)	-3% (inactive)	-3.45% (inactive)	0.34% (inactive)	-2.08% (inactive)	66.4% (inactive)	70.6% (inactive)	1.77% (inactive)	-0.67% (inactive)
O=C(C1CCC(CNc2c(N3CCCCC3)c(=O)c2=O)CC1)N1CCc2ccccc2C1 (stereo not drawn)	95	93.5% (inactive)	95% (inactive)	107% (inactive)	91.8% (inactive)	9.49% (inactive)	82.3	91.8	-0.53% (inactive)	0% (inactive)	-4.97% (inactive)	-4.18% (inactive)	-3.33% (inactive)	87.5% (inactive)	83.2% (inactive)	-0.07% (inactive)	2.9% (inactive)
NC(=O)CN1C(=O)C(O)(CC(=O)c2ccccc2O)c2ccccc21 (stereo not drawn)	92.5	95.5% (inactive)	92.5% (inactive)	92.1% (inactive)	91.8% (inactive)	-5.2% (inactive)	97	91.8	-2.67% (inactive)	-1.17% (inactive)	1.61% (inactive)	-10.4% (inactive)	-2.93% (inactive)	94.8% (inactive)	93.9% (inactive)	1.52% (inactive)	2.98% (inactive)
CCOC(=O)N1CCN(C(=O)CSc2nnc(-c3cccc(Cl)c3)o2)CC1	82.5	96.5% (inactive)	82.5% (inactive)	86.1% (inactive)	93.9% (inactive)	7.46% (inactive)	86.4	93.9	0.13% (inactive)	-2.95% (inactive)	-6.25% (inactive)	-10.5% (inactive)	-0.22% (inactive)	105% (inactive)	100% (inactive)	2.61% (inactive)	2.71% (inactive)
COc1cccc(C2CC(=O)Nc3c2c(=O)n(C)c(=O)n3C)c1OC (stereo not drawn)	98.5	101% (inactive)	98.5% (inactive)	93.8% (inactive)	102% (inactive)	15.2% (inactive)	87	102	1.33% (inactive)	-4.75% (inactive)	-3.2% (inactive)	-1.43% (inactive)	0.25% (inactive)	98.9% (inactive)	95.9% (inactive)	2.06% (inactive)	7.39% (inactive)

From PubChem BioAssay
